Experiments:
Assay in all cases: phenotypically active (imaging signature differs from DMSO and reproducible) at any of 0.3-9 uM (binary (1 = active, 0 = inactive)); higher = active
Conditions in all cases: treatment time: 24 h
A549-ACTB-RAB5A = test system: A549-ACTB-RAB5A
Procedure, shortened: (§1)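 Live-cell features were measured per well and normalised to solvent control wells after fifteen gene-edited A549, HepG2 and WPMY1 reporter lines had been treated for 24 h at 0.3, 1, 3 or 9 µM in four wells each. A condition was deviating when ≥3 of 4 wells sat beyond the 95th percentile of control Euclidean distances. It was reproducible when the median replicate Pearson correlation exceeded the 95th percentile of non-replicates. Phenotypic activity demanded both.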

A549-CANX-COX4 = test system: A549-CANX-COX4
Procedure, shortened: as §1

A549-GM130-SQSTM1 = test system: A549-GM130-SQSTM1
Procedure, shortened: as §1

A549-TP53BP1-CLTA = test system: A549-TP53BP1-CLTA
Procedure, shortened: as §1

A549-TUBA1B-RELA = test system: A549-TUBA1B-RELA
Procedure, shortened: as §1

HepG2-ACTB-RAB5A = test system: HepG2-ACTB-RAB5A
Procedure, shortened: as §1

HepG2-CANX-COX4 = test system: HepG2-CANX-COX4
Procedure, shortened: as §1

HepG2-GM130-SQSTM1 = test system: HepG2-GM130-SQSTM1
Procedure, shortened: as §1

HepG2-TP53BP1-CLTA = test system: HepG2-TP53BP1-CLTA
Procedure, shortened: as §1

HepG2-TUBA1B-RELA = test system: HepG2-TUBA1B-RELA
Procedure, shortened: as §1

WPMY1-ACTB-RAB5A = test system: WPMY1-ACTB-RAB5A
Procedure, shortened: as §1

WPMY1-CANX-COX4 = test system: WPMY1-CANX-COX4
Procedure, shortened: as §1

WPMY1-GM130-SQSTM1 = test system: WPMY1-GM130-SQSTM1
Procedure, shortened: as §1

WPMY1-TP53BP1-CLTA = test system: WPMY1-TP53BP1-CLTA
Procedure, shortened: as §1

WPMY1-TUBA1B-RELA = test system: WPMY1-TUBA1B-RELA
Procedure, shortened: as §1

Measured: phenotypically active

Cc1ccc(Nc2nnc(-c3ccc([N+](=O)[O-])cc3)o2)cc1Cl
inactive: A549-ACTB-RAB5A 0 | A549-CANX-COX4 0 | A549-GM130-SQSTM1 0 | A549-TP53BP1-CLTA 0 | A549-TUBA1B-RELA 0 | HepG2-ACTB-RAB5A 0 | HepG2-CANX-COX4 0 | HepG2-GM130-SQSTM1 0 | HepG2-TP53BP1-CLTA 0 | HepG2-TUBA1B-RELA 0 | WPMY1-ACTB-RAB5A 0 | WPMY1-CANX-COX4 0 | WPMY1-GM130-SQSTM1 0 | WPMY1-TP53BP1-CLTA 0 | WPMY1-TUBA1B-RELA 0

CC(=O)c1ccc(S(=O)(=O)NC(=O)NC2CCCCC2)cc1 [acetohexamide]
inactive: A549-ACTB-RAB5A 0 | A549-CANX-COX4 0 | A549-GM130-SQSTM1 0 | A549-TP53BP1-CLTA 0 | A549-TUBA1B-RELA 0 | HepG2-ACTB-RAB5A 0 | HepG2-CANX-COX4 0 | HepG2-GM130-SQSTM1 0 | HepG2-TP53BP1-CLTA 0 | HepG2-TUBA1B-RELA 0 | WPMY1-ACTB-RAB5A 0 | WPMY1-CANX-COX4 0 | WPMY1-GM130-SQSTM1 0 | WPMY1-TP53BP1-CLTA 0 | WPMY1-TUBA1B-RELA 0

NC(=O)c1cn(Cc2c(F)cccc2F)nn1 [rufinamide]
inactive: A549-ACTB-RAB5A 0 | A549-CANX-COX4 0 | A549-GM130-SQSTM1 0 | A549-TP53BP1-CLTA 0 | A549-TUBA1B-RELA 0 | HepG2-ACTB-RAB5A 0 | HepG2-CANX-COX4 0 | HepG2-GM130-SQSTM1 0 | HepG2-TP53BP1-CLTA 0 | HepG2-TUBA1B-RELA 0 | WPMY1-ACTB-RAB5A 0 | WPMY1-CANX-COX4 0 | WPMY1-GM130-SQSTM1 0 | WPMY1-TP53BP1-CLTA 0 | WPMY1-TUBA1B-RELA 0

Cc1cc(-c2ccc(/C=C3\S/C(=N\c4ccc(Cl)c(C(=O)O)c4)NC3=O)o2)c([N+](=O)[O-])cc1C
inactive: A549-ACTB-RAB5A 0 | A549-CANX-COX4 0 | A549-GM130-SQSTM1 0 | A549-TP53BP1-CLTA 0 | A549-TUBA1B-RELA 0 | HepG2-ACTB-RAB5A 0 | HepG2-CANX-COX4 0 | HepG2-GM130-SQSTM1 0 | HepG2-TP53BP1-CLTA 0 | HepG2-TUBA1B-RELA 0 | WPMY1-ACTB-RAB5A 0 | WPMY1-CANX-COX4 0 | WPMY1-GM130-SQSTM1 0 | WPMY1-TP53BP1-CLTA 0 | WPMY1-TUBA1B-RELA 0

C[C@H](N[C@@H](CCc1ccccc1)C(=O)O)C(=O)N1CCC[C@H]1C(=O)O [enalaprilat]
inactive: A549-ACTB-RAB5A 0 | A549-CANX-COX4 0 | A549-GM130-SQSTM1 0 | A549-TP53BP1-CLTA 0 | A549-TUBA1B-RELA 0 | HepG2-ACTB-RAB5A 0 | HepG2-CANX-COX4 0 | HepG2-GM130-SQSTM1 0 | HepG2-TP53BP1-CLTA 0 | HepG2-TUBA1B-RELA 0 | WPMY1-ACTB-RAB5A 0 | WPMY1-CANX-COX4 0 | WPMY1-GM130-SQSTM1 0 | WPMY1-TP53BP1-CLTA 0 | WPMY1-TUBA1B-RELA 0

CC(=O)CCCCn1c(=O)c2c(ncn2C)n(C)c1=O [Pentoxifylline]
inactive: A549-ACTB-RAB5A 0 | A549-CANX-COX4 0 | A549-GM130-SQSTM1 0 | A549-TP53BP1-CLTA 0 | A549-TUBA1B-RELA 0 | HepG2-ACTB-RAB5A 0 | HepG2-CANX-COX4 0 | HepG2-GM130-SQSTM1 0 | HepG2-TP53BP1-CLTA 0 | HepG2-TUBA1B-RELA 0 | WPMY1-ACTB-RAB5A 0 | WPMY1-CANX-COX4 0 | WPMY1-GM130-SQSTM1 0 | WPMY1-TP53BP1-CLTA 0 | WPMY1-TUBA1B-RELA 0

OC[C@H]1NC[C@H](O)[C@@H](O)[C@@H]1O [1-Deoxynojirimycin]
inactive: A549-ACTB-RAB5A 0 | A549-CANX-COX4 0 | A549-GM130-SQSTM1 0 | A549-TP53BP1-CLTA 0 | A549-TUBA1B-RELA 0 | HepG2-ACTB-RAB5A 0 | HepG2-CANX-COX4 0 | HepG2-GM130-SQSTM1 0 | HepG2-TP53BP1-CLTA 0 | HepG2-TUBA1B-RELA 0 | WPMY1-ACTB-RAB5A 0 | WPMY1-CANX-COX4 0 | WPMY1-GM130-SQSTM1 0 | WPMY1-TP53BP1-CLTA 0 | WPMY1-TUBA1B-RELA 0

CC[N+](CC)(CCNC(=O)C(=O)NCC[N+](CC)(CC)Cc1ccccc1Cl)Cc1ccccc1Cl [ambenonium]
inactive: A549-ACTB-RAB5A 0 | A549-CANX-COX4 0 | A549-GM130-SQSTM1 0 | A549-TP53BP1-CLTA 0 | A549-TUBA1B-RELA 0 | HepG2-ACTB-RAB5A 0 | HepG2-CANX-COX4 0 | HepG2-GM130-SQSTM1 0 | HepG2-TP53BP1-CLTA 0 | HepG2-TUBA1B-RELA 0 | WPMY1-ACTB-RAB5A 0 | WPMY1-CANX-COX4 0 | WPMY1-GM130-SQSTM1 0 | WPMY1-TP53BP1-CLTA 0 | WPMY1-TUBA1B-RELA 0

COC(=O)C1CC23C=CCN4CCC5(c6ccccc6NC15[C@H]2C)C43 (stereo not given in full) [Vindolinine dichlorhydrate]
inactive: A549-ACTB-RAB5A 0 | A549-CANX-COX4 0 | A549-GM130-SQSTM1 0 | A549-TP53BP1-CLTA 0 | A549-TUBA1B-RELA 0 | HepG2-ACTB-RAB5A 0 | HepG2-CANX-COX4 0 | HepG2-GM130-SQSTM1 0 | HepG2-TP53BP1-CLTA 0 | HepG2-TUBA1B-RELA 0 | WPMY1-ACTB-RAB5A 0 | WPMY1-CANX-COX4 0 | WPMY1-GM130-SQSTM1 0 | WPMY1-TP53BP1-CLTA 0 | WPMY1-TUBA1B-RELA 0

CCCCCCCCCCCCCCCCCCc1ccc(C(=O)/C=C/C(=O)O)cc1
inactive: A549-ACTB-RAB5A 0 | A549-CANX-COX4 0 | A549-GM130-SQSTM1 0 | A549-TP53BP1-CLTA 0 | A549-TUBA1B-RELA 0 | HepG2-ACTB-RAB5A 0 | HepG2-CANX-COX4 0 | HepG2-GM130-SQSTM1 0 | HepG2-TP53BP1-CLTA 0 | HepG2-TUBA1B-RELA 0 | WPMY1-ACTB-RAB5A 0 | WPMY1-CANX-COX4 0 | WPMY1-GM130-SQSTM1 0 | WPMY1-TP53BP1-CLTA 0 | WPMY1-TUBA1B-RELA 0

COc1cc2ncnc(Oc3cccc(NC(=O)Nc4cc(C(C)(C)C(F)(F)F)on4)c3)c2cc1OC
inactive: A549-ACTB-RAB5A 0 | A549-CANX-COX4 0 | A549-GM130-SQSTM1 0 | A549-TP53BP1-CLTA 0 | A549-TUBA1B-RELA 0 | HepG2-ACTB-RAB5A 0 | HepG2-CANX-COX4 0 | HepG2-GM130-SQSTM1 0 | HepG2-TP53BP1-CLTA 0 | HepG2-TUBA1B-RELA 0 | WPMY1-ACTB-RAB5A 0 | WPMY1-CANX-COX4 0 | WPMY1-GM130-SQSTM1 0 | WPMY1-TP53BP1-CLTA 0 | WPMY1-TUBA1B-RELA 0

O=P(O)(O)C(O)(Cn1ccnc1)P(=O)(O)O [zoledronic-acid]
inactive: A549-ACTB-RAB5A 0 | A549-CANX-COX4 0 | A549-GM130-SQSTM1 0 | A549-TP53BP1-CLTA 0 | A549-TUBA1B-RELA 0 | HepG2-ACTB-RAB5A 0 | HepG2-CANX-COX4 0 | HepG2-GM130-SQSTM1 0 | HepG2-TP53BP1-CLTA 0 | HepG2-TUBA1B-RELA 0 | WPMY1-ACTB-RAB5A 0 | WPMY1-CANX-COX4 0 | WPMY1-GM130-SQSTM1 0 | WPMY1-TP53BP1-CLTA 0 | WPMY1-TUBA1B-RELA 0
